Screening results as filed in PubChem.
In the library only some 4.6% were active in any assay of this set; here they are far more common.
HCV inh: inhibitors of hepatitis C virus infection; Potency, µM (doses to about 41.8 µM), without a hit: top-dose activity change, negative = inhibition, actives largely listed as inhibitors; Huh7.5.1 HCVcc-Cre infection, luciferase reporter, 44 h; 340,000 compounds, 3.4% hits; active = well fitted inhibition curve with a large enough effect; inconclusive = small, poorly fitted or top-dose-only effect, or another doubt; inactive = no such curve, though single readings can be large or run the other way
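Infectious HCVcc-Cre (~0.5 moi) was added to cells just after compound, with cells seeded 4 h earlier at 1,000 per well. Luciferase activity after 44 h culture reported infection; substrate was incubated 15 min at room temperature before reading.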
VACV Venus inh: vaccinia inhibition (Venus reporter); Vaccinia virus Venus reporter expression, fluorescence; Potency, µM (doses to about 36.5 µM), without a hit: at the top dose activity change, negative = inhibition, actives largely listed as inhibitors; 330,000 compounds, 0.46% hits; AID 720580; calls by dose curve; tested in A549 cells; also: nearly all actives have a fitted effect of over 30% in size
VACV mCherry inh: vaccinia inhibition (mCherry reporter) | Vaccinia virus mCherry reporter infection, fluorescence | Potency, µM (series often up to 36.5 µM), inactives show top-dose activity change, negative = inhibition, actives largely listed as inhibitors | 310,000 compounds, 0.63% hits | AID 720579; calls by dose curve; tested in A549 cells; also: nearly all actives have a fitted effect of over 35% in size
LASV entry inh: Lassa virus entry inhibition; Lassa virus pseudotype entry inhibition, cell reporter; Potency, µM (highest dose often 37.9 µM), inactives show top-dose activity change, negative = inhibition, hits mostly inhibitors; 300,000 compounds, 1.2% hits; AID 540256; calls by dose curve; tested in HEK293 cells; also: nearly all actives have a fitted effect of over 50% in size
Marburg entry inh: blocks Marburg virus binding to or entry into cells | Potency, µM (titrated, usually from 37.8 µM), for inactives: top-dose activity change, negative = inhibition, usual class: inhibitors | AID 540276 | 300,000 compounds, 1.8% hits | Marburg virus pseudotyped entry inhibition, cell reporter; calls by dose curve; tested in HEK293 cells
The depositor's hits bear a star; i = inactive; ? = inconclusive; / = not tested or not shown; [ ] = another dose, or the depositor's remark. % is scaled to controls: 0 for no effect and ±100 for the full control effect; potency is read from the fitted curve at half-maximal effect.

SMILES | HCV inh | VACV Venus inh | VACV mCherry inh | LASV entry inh | Marburg entry inh
COc1cc(NC(=O)CSc2ncnc3c2cnn3Cc2ccccc2)cc(OC)c1 | ? | / | / | -0.8% | ?
CCN(CC)C(=O)C1CCCN(C(=O)Nc2ccc3nsnc3c2)C1 (stereo not drawn) | 31.6µM* | -18.0% | / | 7.6% | 5.7%
Cc1ccc(C(C)(C)C)c(OCCOCCN2CCCC2)c1 | ? | -11.5% | -23.0% | ? | 11.6µM*
Cc1ccsc1/C=C1\CCC(C2CCCC2)C1=O (stereo not drawn) | -4.0% | -10.6% | -12.2% | ? | 7.94µM*
CC(Oc1ccccc1)C(=O)Nc1nc(-c2ccccn2)cs1 (stereo not drawn) | ? | ? | 7.08µM* | -19.0% | -14.4%[46.1 µM]
Cc1cnc(-n2ncc(C(=O)NCCc3cccnc3)c2C)nc1-c1ccc(F)cc1 | / | -12.9% | i | / | /
CN(c1ccc(C(=O)Nc2ccc(F)cc2F)cc1)S(=O)(=O)c1ccccc1 | ? | -26.3% | -5.4% | 11.2µM* | -26.6%
COc1ccccc1CNc1ncnc2sc(C(=O)N(C)C(C)C)c(C)c12 | / | -11.8% | -17.5% | / | /
COC(=O)[C@]1(C)CCC[C@@]2(C)C3CC[C@@]4(C)C[C@]3(CCC21)CC(=O)N4 (stereo partly drawn) | 22.7% | -23.9% | i | / | /
Cc1ccc(-n2ncc3c(SCc4ccccn4)ncnc32)c(C)c1 | ? | 5.1% | 5.01µM* | 0.562µM* | ?
CCCCCCC(C)(C)c1ccc([C@@H]2C[C@H](O)CC[C@H]2CCCO)c(O)c1 | ? | ? | ? | ? | 13µM*
Cc1ccc(C)c(Nc2nc(-c3ccncc3)nc3ccccc23)c1 | 11.2µM* | / | / | / | /
COc1ccc(S(=O)(=O)N(CC(=O)N2CCc3ccccc3C2)c2ccc(C)cc2)cc1 | / | -10.2% | -13.1% | 6.31µM* | -20.8%[46.1 µM]
O=C(Cc1ccc(S(=O)(=O)N2CCOCC2)s1)Nc1cc(C(F)(F)F)ccc1N1CCCC1 | ? | -9.0% | ? | ? | ?
NC(=O)C1=CC2C3C=CC2(O)C(=O)OC3O1 (stereo not drawn) | 8.91µM* | -13.9% | -10.9% | 7.08µM* | ?
C=C1C(=O)O[C@@H]2[C@H]1[C@@H](OC(=O)/C(C)=C/C)C/C(C)=C\C(=O)/C=C(\C)[C@@H]2O | 11.2µM* | 11.2µM* | ? | / | /
CCCC(=O)NC(c1cccs1)c1cc(Cl)c2cccnc2c1O (stereo not drawn) | 3.16µM* | 8.8% | -19.6% | ? | 3.55µM*
COC(=O)c1cnc(N2CCN(c3ccc(F)cc3)CC2)c2ccccc12 | / | -9.3%[7.34 µM] | -12.7%[7.34 µM] | -21.4%[46.1 µM] | /
COc1ccc(C(CC(=O)c2ccc(C)cc2)Nc2ccc([N+](=O)[O-])cc2)cc1 (stereo not drawn) | 12.6µM* | -15.2% | -6.6% | ? | ?
CCOC(=O)C1CCCN(C(=O)c2cccc(N3C(=O)c4ccccc4C3=O)c2)C1 (stereo not drawn) | -4.7% | / | / | / | /
C=C1C(=O)C23CCC4C(C)(C(=O)OC)CCCC4(C)C2CCC1(O)C3 (stereo not drawn) | 3.16µM* | 11.2µM* | 7.94µM* | ? | ?
CC#CCN1C(=O)NC(c2ccccc2)C(C(=O)OCC)=C1c1ccccc1 (stereo not drawn) | / | / | / | / | 7.0%[14.2 µM]
COC(=O)c1cc(CNC(=O)c2ccc3ccccc3n2)cc(NC(=O)c2cccc(OC)c2)c1 | / | 7.4% | -8.2% | / | /
CCOc1cccc(/C=C(/C#N)c2nc3ccccc3[nH]2)c1OCC(=O)O | 5.4% | / | / | / | /
CCc1cccc2c(=O)c(C(=O)N3CCCCCC3)c[nH]c12 | 1.2% | -1.5% | -8.1% | 0.9% | ?
SMILES | HCV inh | VACV Venus inh | VACV mCherry inh | LASV entry inh | Marburg entry inh
COCC(=O)Nc1cc(C(=O)N2CC3CC4CC(C3)CC2C4)c2c(c1)nc(-c1ccncc1)n2C | / | -1.7% | -4.5% | / | /
CCC1C(=O)NCCN1Cc1ccc2c(c1)CN(Cc1cccn1-c1ccc(Cl)cn1)CCO2 (stereo not drawn) | / | -4.3% | -19.8% | / | /
OC(CNC1CCCC1)COc1ccc(-c2ccccc2)cc1 (stereo not drawn) | ? | -18.3% | -12.7% | 0.6% | ?
Nc1nc(CCl)nc(Nc2ccc3ccccc3c2)n1 | 0.891µM* | ? | ? | 3.98µM* | ?
FC(F)(F)C1CCC(c2nnc(C3CCCCN3)c(C3=NCCCC3)n2)NC1 (stereo not drawn) | / | / | / | / | 16.3%
Cn1c(=O)n(-c2ccc(Br)cc2F)c(=O)c2sc3ccccc3c21 | / | 8.4% | -1.7% | -0.3%[46.1 µM] | -0.6%[46.1 µM]
CC(=O)n1cc(N(C(=O)CCl)c2ccccc2)c2ccccc21 | 1µM* | -11.6% | -19.7% | ? | ?
Cc1ccc(CNC(=O)Cn2cc3c(n2)-c2c(oc(C(=O)N4CCOCC4)c2C)CC3)cc1 | / | -16.9% | -21.3% | -18.4%[46.1 µM] | /
Cc1cc(Br)c2[nH]cc(CCNC(=O)c3ccco3)c2c1 | 12.6µM* | / | / | / | /
COc1ccccc1OCC(=O)NNc1c2ccccc2nc2ccccc12 | 0.562µM* | / | / | / | /
COc1ccc(NC(=O)c2cc(-c3cc(OC)c(OC)c(OC)c3)nc3ccccc23)cc1OC | ? | 10.0% | -2.5% | ? | ?
CCCc1cc(=O)oc2cc(OCC(=O)NC(Cc3ccc(Cl)cc3)C(=O)O)ccc12 (stereo not drawn) | 0.501µM* | -2.2% | -2.3% | / | /
CC(C)(C)c1ccc(/C=C2\Oc3cc(OC(=O)N4CCOCC4)ccc3C2=O)cc1 | ? | -7.1% | -10.7% | 8.91µM* | ?
O=C(c1ccco1)N1CCN(c2nc(C3CC3)nc3sc4c(c23)CCCC4)CC1 | ? | -17.3% | -28.6% | -15.1% | ?
CC12C=CC(=O)C=C1CCC1C2C(=O)CC2(C)C(=O)CCC12 (stereo not drawn) | 21.9% | 0.8% | i | -2.0% | 12.3%
COc1ccccc1N1CCN(Cc2cc(COC(C)C)c3cccnc3c2O)CC1 | / | ? | ? | ? | 3.98µM*
COc1ccc(N2CCc3c(C)nc4c(OC)cc(OC)cc4c32)c(OC)c1 | 11.2µM* | / | / | ? | 11.6µM*
Cc1ccc(S(=O)(=O)NC(=O)Nc2ccc(N(C)C)cc2)cc1 | ? | ? | ? | 12.6µM* | ?
CCOc1ccc(C(C)NC(=O)c2ccccc2OCc2c(C)noc2C)cc1OCC (stereo not drawn) | / | -18.6% | -25.2% | ? | ?
O=C(NC1CCN(Cc2ccccc2)CC1)c1cccc(S(=O)(=O)Nc2ccc(SC(F)F)cc2)c1 | 2.82µM* | / | / | / | /
COc1cc(Nc2c3ccccc3nc3ccccc23)cc(OC)c1OC | ? | ? | ? | ? | 2.82µM*
CC(C)[C@@H]1Cc2c(C#N)c(N)sc(=S)c2CO1 | / | / | / | / | 0.9%
CSc1ccc(C(=O)C2CCCN(Cc3cc4ccccc4[nH]3)C2)cc1 (stereo not drawn) | ? | -22.3% | ? | ? | 3.55µM*
COc1ccc(-c2nc3ccccc3s2)cc1NC(=O)c1cccc(F)c1 | / | -21.1% | -16.9% | 1.8%[46.1 µM] | /
Cc1ccc(C)c(Cn2nc(-c3ccccc3)ccc2=O)c1 | 31.6µM* | -10.7% | ? | -13.2%[46.1 µM] | ?
COc1ccc(C2=NN(CN3C(=O)C(=O)c4ccccc43)C(c3ccc(Br)cc3)C2)cc1 (stereo not drawn) | 10µM* | -5.2% | i | -23.7% | ?
